As usually defined, the residual activity is the signal under treatment as a percentage of the control signal.

The target of experiment [1] is T1, Rhodopsin kinase GRK7 (Homo sapiens) (UniProt Q8WTQ7).
T1 sequence (whole entry): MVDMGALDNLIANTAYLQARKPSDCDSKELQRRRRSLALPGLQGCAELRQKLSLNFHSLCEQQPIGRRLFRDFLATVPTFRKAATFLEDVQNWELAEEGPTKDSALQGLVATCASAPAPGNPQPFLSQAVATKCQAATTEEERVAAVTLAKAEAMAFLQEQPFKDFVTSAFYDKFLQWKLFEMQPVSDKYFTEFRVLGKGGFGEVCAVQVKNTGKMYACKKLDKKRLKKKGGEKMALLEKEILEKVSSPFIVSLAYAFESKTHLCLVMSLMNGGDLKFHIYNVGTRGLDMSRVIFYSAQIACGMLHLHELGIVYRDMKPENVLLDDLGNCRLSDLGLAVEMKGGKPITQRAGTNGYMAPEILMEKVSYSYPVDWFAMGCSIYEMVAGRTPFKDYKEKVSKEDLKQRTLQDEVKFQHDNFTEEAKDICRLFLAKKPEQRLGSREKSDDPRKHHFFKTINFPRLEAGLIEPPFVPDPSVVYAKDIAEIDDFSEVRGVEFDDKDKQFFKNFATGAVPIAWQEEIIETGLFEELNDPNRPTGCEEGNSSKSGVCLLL
Particulars: at 10 µM.

The target in experiment [2] is Glycogen synthase kinase-3 alpha (Homo sapiens) (UniProt P49840). The settings on record: at 1 µM.
For experiment [3] the target is unchanged. Particulars: at 10 µM.
Experiment [4] deals with Glycogen synthase kinase-3 beta (Homo sapiens) (UniProt P49841). The settings on record: at 1 µM.
Chain of Glycogen synthase kinase-3 beta (Homo sapiens) (P49841 whole entry, looked up): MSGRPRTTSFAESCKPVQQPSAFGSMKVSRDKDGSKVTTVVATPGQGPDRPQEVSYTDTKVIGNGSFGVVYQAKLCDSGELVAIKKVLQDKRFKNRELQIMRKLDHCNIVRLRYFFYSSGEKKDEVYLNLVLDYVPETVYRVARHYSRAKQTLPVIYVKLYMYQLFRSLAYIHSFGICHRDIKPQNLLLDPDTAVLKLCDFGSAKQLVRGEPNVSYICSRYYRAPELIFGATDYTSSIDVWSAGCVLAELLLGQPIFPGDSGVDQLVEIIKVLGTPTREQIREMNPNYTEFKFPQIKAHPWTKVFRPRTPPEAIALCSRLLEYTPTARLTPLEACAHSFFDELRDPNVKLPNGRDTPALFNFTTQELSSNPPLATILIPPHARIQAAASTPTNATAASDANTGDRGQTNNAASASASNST
Experiment [5] has the same target. Particulars: at 10 µM.
Experiment [6] deals with Homeodomain-interacting protein kinase 1 (Homo sapiens) (UniProt Q86Z02). Particulars: at 1 µM.
For experiment [7] the target is unchanged. The settings on record: at 10 µM.
For experiment [8], the target named is Homeodomain-interacting protein kinase 2 (Homo sapiens) (UniProt Q9H2X6). The settings on record: at 1 µM.
Chain of Homeodomain-interacting protein kinase 2 (Homo sapiens) (Q9H2X6 whole entry, looked up): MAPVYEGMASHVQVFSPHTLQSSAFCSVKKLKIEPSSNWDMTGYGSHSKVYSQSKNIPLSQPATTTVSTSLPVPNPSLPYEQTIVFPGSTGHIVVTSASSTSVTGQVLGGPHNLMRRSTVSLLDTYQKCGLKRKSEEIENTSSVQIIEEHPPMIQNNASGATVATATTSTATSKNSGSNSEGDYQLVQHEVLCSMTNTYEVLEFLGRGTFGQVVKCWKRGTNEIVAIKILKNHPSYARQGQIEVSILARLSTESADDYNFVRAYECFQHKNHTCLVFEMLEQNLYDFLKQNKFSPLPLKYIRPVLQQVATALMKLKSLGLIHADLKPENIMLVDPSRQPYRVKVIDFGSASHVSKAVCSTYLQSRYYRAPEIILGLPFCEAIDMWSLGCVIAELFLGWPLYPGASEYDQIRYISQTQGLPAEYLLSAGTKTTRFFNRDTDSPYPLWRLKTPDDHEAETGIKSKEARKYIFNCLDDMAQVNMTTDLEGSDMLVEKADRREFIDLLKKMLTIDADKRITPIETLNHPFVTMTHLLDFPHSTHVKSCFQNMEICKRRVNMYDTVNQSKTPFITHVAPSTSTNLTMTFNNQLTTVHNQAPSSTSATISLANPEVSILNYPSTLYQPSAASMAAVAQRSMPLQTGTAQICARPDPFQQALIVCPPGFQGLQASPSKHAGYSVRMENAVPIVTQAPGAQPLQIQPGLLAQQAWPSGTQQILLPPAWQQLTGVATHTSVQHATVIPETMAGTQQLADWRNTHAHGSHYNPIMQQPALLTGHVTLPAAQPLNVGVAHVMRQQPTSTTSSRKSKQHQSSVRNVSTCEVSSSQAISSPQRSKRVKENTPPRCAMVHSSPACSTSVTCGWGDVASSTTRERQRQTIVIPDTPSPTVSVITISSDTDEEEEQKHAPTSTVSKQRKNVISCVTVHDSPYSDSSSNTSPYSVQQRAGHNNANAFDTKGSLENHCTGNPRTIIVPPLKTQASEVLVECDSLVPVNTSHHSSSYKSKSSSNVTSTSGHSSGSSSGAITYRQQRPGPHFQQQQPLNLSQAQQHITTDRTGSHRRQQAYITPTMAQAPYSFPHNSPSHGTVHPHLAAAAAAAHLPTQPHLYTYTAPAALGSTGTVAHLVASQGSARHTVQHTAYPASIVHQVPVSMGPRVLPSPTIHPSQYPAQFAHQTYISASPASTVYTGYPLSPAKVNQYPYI
Experiment [9] shares this target. Particulars: at 10 µM.
The target of experiment [10] is Homeodomain-interacting protein kinase 3 (Homo sapiens) (UniProt Q9H422). The settings on record: at 1 µM.
Chain of Homeodomain-interacting protein kinase 3 (Homo sapiens) (Q9H422 whole entry, looked up): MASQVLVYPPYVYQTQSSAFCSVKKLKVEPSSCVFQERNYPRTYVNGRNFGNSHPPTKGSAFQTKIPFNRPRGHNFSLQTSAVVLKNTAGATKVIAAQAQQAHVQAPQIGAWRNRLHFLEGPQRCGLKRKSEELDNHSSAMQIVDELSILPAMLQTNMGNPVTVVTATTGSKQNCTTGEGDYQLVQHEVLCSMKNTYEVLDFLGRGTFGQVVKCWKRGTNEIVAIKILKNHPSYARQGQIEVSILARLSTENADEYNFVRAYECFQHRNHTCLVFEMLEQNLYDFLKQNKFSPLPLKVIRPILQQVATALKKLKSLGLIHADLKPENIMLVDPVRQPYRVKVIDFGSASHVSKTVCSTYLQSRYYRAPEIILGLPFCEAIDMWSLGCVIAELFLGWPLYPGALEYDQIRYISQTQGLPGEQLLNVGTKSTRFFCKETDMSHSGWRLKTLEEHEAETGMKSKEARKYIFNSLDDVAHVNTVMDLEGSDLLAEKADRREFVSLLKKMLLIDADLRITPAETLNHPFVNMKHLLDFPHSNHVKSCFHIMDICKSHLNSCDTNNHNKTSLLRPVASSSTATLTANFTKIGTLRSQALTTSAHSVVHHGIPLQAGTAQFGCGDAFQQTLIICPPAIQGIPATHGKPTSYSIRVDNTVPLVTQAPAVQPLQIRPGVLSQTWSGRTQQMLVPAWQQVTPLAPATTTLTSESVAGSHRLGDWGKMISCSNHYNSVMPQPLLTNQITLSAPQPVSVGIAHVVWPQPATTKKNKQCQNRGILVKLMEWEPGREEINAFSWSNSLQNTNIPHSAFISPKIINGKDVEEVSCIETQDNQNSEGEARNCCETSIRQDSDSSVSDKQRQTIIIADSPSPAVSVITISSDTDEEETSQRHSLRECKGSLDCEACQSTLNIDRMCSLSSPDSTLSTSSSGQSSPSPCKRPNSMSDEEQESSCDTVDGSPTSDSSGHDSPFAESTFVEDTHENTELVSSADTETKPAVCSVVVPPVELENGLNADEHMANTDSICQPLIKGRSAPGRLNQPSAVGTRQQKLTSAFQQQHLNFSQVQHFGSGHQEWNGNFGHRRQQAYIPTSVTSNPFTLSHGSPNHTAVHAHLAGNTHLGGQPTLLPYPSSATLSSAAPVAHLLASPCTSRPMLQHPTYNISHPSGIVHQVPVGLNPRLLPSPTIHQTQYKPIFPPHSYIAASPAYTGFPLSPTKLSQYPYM
The target is the same in experiment [11]. The settings on record: at 10 µM.
Experiment [12] deals with T2, Serine/threonine-protein kinase haspin (Homo sapiens) (UniProt Q8TF76).
T2 sequence (whole entry): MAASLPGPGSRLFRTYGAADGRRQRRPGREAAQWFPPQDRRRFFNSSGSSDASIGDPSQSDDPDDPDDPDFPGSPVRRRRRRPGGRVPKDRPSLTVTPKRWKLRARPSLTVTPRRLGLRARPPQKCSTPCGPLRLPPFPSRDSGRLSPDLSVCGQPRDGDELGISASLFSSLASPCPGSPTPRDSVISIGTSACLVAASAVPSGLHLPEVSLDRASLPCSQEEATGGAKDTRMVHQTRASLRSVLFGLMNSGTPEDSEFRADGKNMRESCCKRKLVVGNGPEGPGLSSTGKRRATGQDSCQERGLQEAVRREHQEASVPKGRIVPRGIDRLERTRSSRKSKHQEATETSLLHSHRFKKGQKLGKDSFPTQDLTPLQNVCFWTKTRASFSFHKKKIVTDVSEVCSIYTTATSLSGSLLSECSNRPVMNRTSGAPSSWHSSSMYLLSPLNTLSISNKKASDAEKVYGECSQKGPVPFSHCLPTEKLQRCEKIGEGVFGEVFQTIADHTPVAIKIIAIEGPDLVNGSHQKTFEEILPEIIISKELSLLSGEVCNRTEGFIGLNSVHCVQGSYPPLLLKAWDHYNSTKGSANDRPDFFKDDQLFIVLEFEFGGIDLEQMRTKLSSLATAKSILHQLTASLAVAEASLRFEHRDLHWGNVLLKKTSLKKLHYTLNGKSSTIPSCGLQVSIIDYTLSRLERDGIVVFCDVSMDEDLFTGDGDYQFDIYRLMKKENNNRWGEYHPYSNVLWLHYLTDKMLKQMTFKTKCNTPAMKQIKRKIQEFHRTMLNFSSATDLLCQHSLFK
The settings on record: at 1 µM.

The target of experiment [13] is T2, Serine/threonine-protein kinase haspin (Homo sapiens). The settings on record: at 10 µM.
For experiment [14], the target named is Tyrosine-protein kinase HCK (Homo sapiens) (UniProt P08631). Particulars: at 1 µM.
Chain of Tyrosine-protein kinase HCK (Homo sapiens) (P08631 2-526 limits assumed): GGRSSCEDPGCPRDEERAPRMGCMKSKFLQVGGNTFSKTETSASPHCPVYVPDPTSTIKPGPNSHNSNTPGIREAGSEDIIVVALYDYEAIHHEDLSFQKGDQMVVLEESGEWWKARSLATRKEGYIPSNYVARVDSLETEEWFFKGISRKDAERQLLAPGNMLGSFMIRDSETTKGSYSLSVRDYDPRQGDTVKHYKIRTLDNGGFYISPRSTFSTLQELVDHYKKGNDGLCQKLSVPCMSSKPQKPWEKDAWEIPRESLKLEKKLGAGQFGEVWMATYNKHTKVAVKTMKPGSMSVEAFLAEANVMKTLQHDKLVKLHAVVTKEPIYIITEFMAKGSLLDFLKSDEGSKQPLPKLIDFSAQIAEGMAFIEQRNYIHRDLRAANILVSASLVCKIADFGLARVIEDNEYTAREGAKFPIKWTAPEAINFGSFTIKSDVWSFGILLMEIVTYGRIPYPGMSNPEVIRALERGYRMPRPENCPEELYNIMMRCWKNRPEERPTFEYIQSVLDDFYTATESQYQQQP
The target is the same in experiment [15]. Particulars: at 10 µM.
Experiment [16] has the same target. Particulars: at 1 µM. The source holds these as a separate data set.
Experiment [17] has the same target. Particulars: at 10 µM. The source holds these as a separate data set.
Experiment [18] concerns the target Insulin-like growth factor 1 receptor (Homo sapiens) (UniProt P08069). The settings on record: at 1 µM.
The target is the same in experiment [19]. Particulars: at 10 µM.
Experiment [20] has as its target T3, Protein kinase C zeta type (Homo sapiens) (UniProt Q05513).
T3 sequence (whole entry): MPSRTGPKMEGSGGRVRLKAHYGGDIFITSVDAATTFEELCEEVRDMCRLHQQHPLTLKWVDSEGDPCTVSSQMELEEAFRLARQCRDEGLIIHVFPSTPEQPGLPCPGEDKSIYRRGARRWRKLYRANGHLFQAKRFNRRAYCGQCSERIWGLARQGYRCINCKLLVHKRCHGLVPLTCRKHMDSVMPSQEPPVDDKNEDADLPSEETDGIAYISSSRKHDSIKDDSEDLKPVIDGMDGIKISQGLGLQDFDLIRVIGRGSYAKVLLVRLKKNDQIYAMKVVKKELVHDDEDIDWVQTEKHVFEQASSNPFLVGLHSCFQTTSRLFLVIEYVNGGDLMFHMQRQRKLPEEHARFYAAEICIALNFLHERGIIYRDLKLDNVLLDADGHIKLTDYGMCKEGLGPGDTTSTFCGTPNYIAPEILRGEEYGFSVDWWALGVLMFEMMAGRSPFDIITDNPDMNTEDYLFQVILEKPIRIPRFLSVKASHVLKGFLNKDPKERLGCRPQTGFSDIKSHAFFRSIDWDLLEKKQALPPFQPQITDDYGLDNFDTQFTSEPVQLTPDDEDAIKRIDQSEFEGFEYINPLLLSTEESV
The settings on record: at 10 µM.

Chain of Insulin-like growth factor 1 receptor (Homo sapiens) (P08069 31-736 limits assumed): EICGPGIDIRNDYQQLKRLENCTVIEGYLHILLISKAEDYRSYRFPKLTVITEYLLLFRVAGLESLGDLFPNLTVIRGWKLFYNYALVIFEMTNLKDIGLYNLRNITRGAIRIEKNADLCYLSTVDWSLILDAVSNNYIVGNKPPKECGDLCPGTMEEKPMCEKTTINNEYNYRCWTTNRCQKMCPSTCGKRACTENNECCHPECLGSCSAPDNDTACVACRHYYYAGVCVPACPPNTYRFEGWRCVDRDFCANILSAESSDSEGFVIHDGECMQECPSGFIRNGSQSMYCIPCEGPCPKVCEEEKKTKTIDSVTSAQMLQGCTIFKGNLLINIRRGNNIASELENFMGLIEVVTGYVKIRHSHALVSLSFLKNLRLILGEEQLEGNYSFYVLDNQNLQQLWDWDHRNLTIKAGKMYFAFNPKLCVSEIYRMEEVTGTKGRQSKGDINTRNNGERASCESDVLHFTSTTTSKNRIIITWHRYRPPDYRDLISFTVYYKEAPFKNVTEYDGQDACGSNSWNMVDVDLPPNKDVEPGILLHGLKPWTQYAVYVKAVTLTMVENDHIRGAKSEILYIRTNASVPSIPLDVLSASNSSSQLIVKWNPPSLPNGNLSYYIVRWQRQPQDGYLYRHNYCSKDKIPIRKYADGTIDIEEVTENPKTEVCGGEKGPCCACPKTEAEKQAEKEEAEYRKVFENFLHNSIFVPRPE
Chain of Insulin-like growth factor 1 receptor (Homo sapiens) (P08069 741-1367 limits assumed): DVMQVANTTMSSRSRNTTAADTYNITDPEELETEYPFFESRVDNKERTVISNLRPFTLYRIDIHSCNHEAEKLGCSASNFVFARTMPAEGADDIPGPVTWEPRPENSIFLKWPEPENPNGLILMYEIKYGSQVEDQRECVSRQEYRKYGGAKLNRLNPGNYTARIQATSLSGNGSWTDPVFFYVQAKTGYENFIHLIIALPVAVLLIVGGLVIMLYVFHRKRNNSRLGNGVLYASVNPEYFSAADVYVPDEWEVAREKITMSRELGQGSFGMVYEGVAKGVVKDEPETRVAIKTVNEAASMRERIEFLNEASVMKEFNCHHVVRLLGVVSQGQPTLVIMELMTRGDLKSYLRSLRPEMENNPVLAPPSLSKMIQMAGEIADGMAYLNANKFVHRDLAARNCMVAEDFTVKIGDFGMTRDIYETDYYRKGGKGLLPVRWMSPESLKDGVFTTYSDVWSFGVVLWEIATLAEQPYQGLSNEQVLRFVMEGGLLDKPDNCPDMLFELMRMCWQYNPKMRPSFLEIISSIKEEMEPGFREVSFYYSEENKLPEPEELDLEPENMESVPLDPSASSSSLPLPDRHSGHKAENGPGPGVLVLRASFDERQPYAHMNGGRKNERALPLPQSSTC

As for `Cn1cc(/C=C2\C(=O)Nc3ccc(S(N)(=O)=O)cc32)c2ccccc21`, the residual activity in experiment [1] came to 6%; in [2] it was 120%; in experiment [3], 87%; in [4], 89%; in experiment [5], 66%; in experiment [6], 91%. The residual activity in experiment [7] was 93%; in experiment [8] it was 60%; in [9], 19%; in [10], 85%; in experiment [11], 32%; in experiment [12], 101%. Also, the residual activity was 50% in [13]; 26% in [14]; 5% in [15]; 56% in experiment [16]; 47% in [17]; 118% in experiment [18]. Further, the residual activity was found to be 114% in [19] and 109% in [20].
On to `O=C1Nc2ccccc2/C1=C1/Nc2ccccc2/C1=N\OCCC(O)CO` (stereo not given), for which the residual activity in experiment [1] was 33%; in experiment [2], 4%; in experiment [3] it was 0%; in experiment [4], 6%; in [5], 6%; in [6], 77%. Besides, the residual activity in [7] is 50%; in [8] it was 40%; in experiment [9], 7%; in experiment [10], 70%; in experiment [11], 56%; in [12] it was 13%. Besides, the residual activity was determined as 11% in experiment [13]; 4% in experiment [14]; 0% in experiment [15]; 8% in experiment [16]; 7% in experiment [17]; 25% in [18]. Besides, the residual activity in experiment [19] turned out to be 2%; in experiment [20], 104%.
For the compound `Cc1ccc(S(=O)(=O)/C=C/C#N)cc1`, the residual activity amounted to 90% in experiment [1]; 115% in [2]; 102% in [3]; 117% in [4]; 121% in experiment [5]; 104% in experiment [6]. The residual activity stood at 90% in [7]; 101% in experiment [8]; 96% in [9]; 103% in experiment [10]; 98% in [11]; 94% in experiment [12]. The residual activity stood at 102% in [13]; 87% in experiment [14]; 82% in experiment [15]; 98% in [16]; 97% in experiment [17]; 75% in experiment [18]. Further, the residual activity came to 107% in experiment [19] and 96% in experiment [20].
In the case of `N#C/C(=C(\N)Sc1ccc(N)cc1)c1ccccc1C(F)(F)F`, the residual activity in experiment [1] was determined as 91%; in [2], 89%; in [3], 87%; in [4] it was 99%; in experiment [5] it was 96%; in experiment [6], 109%. The residual activity in [7] was 101%; in experiment [8], 99%; in [9], 92%; in [10], 93%; in experiment [11], 86%; in [12], 108%. Besides, the residual activity is 116% in [13]; 67% in experiment [14]; 41% in [15]; 99% in experiment [16]; 108% in [17]; 99% in experiment [18]. The residual activity in [19] is 123%; in [20] it was 105%.
As for `Oc1n[nH]c2nnc(-c3c(-c4ccccc4)nn4ccccc34)cc12`, the residual activity in [1] came to 82%; in experiment [2] it was 100%; in experiment [3] it was 83%; in [4], 113%; in experiment [5] it was 106%; in experiment [6], 98%. The residual activity is 95% in [7]; 95% in [8]; 92% in [9]; 98% in [10]; 97% in experiment [11]; 114% in experiment [12]. Besides, the residual activity in experiment [13] turned out to be 106%; in experiment [14], 75%; in [15] it was 67%; in experiment [16] it was 92%; in [17] it was 80%; in experiment [18], 67%. For the same compound, the residual activity came to 37% in experiment [19] and 104% in experiment [20].
Consider `Cc1nc2cc3nc(-c4cccs4)cnc3cc2n1C`, for which the residual activity in experiment [1] came to 78%; in experiment [2], 136%; in [3], 109%; in experiment [4], 101%; in experiment [5], 81%; in experiment [6], 107%. The residual activity in experiment [7] was 106%; in experiment [8] it was 104%; in [9], 73%; in experiment [10], 92%; in [11] it was 97%; in experiment [12], 123%. Further, the residual activity in experiment [13] was 79%; in experiment [14], 92%; in experiment [15] it was 67%; in [16], 90%; in experiment [17] it was 34%; in experiment [18], 141%. Also, the residual activity in [19] was found to be 61%; in [20] it was 109%.
For `Oc1ccc(-c2nc(-c3ccc(F)cc3)c(-c3ccncc3)[nH]2)cc1`, the residual activity in experiment [1] worked out at 96%; in [2] it was 95%; in experiment [3], 42%; in experiment [4] it was 88%; in experiment [5] it was 28%; in [6] it was 103%. Besides, the residual activity in experiment [7] came out at 96%; in [8], 99%; in experiment [9] it was 95%; in experiment [10], 106%; in experiment [11] it was 105%; in experiment [12] it was 55%. Also, the residual activity in [13] was found to be 10%; in experiment [14], 59%; in experiment [15], 24%; in [16] it was 98%; in experiment [17], 45%; in experiment [18] it was 113%. Further, the residual activity amounted to 141% in experiment [19] and 92% in experiment [20].
